# According to the supplement of paper PMC8975748:
# Where a name gives a salt, the structure may show the parent alone. ± gives the standard deviation of the averaged measurements.
# System: Saccharomyces cerevisiae BY4741 SeMeCo community
# Experiment: mean cell size (pixel area) (pixels); higher = larger cells
# Conditions: 10 µM; 24 h; SM minimal medium
# Outline: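 Yeast cells were fixed with paraformaldehyde, imaged by automated confocal microscopy and analysed in Harmony to obtain mean cell pixel area per well. They came from a four-plasmid fluorescent Saccharomyces cerevisiae BY4741 community, each plasmid complementing one auxotrophy and carrying a fluorescent marker. Before imaging, 70 µl of culture at OD600 = 0.3 was incubated for 24 h in SM medium in 384-well plates predosed acoustically with drug (final 10 µM). Values are means of 3 replicates. Same SeMeCo high-content imaging drug screen: Selleck FDA-approved drugs at 10 µM, 24 h in SM medium, 384-well plates, 3 replicates.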
row,Compound,mean cell size
1,CN1[C@@H]2C[C@@H](OC(=O)[C@H](CO)c3ccccc3)C[C@H]1[C@@H]1O[C@@H]12 [Scopolamine HBr],12.5 ± 0.14
2,Nc1ccncc1 [4-Aminopyridine],12.2 ± 0.16
3,CCN1C[C@]2(OC(=O)c3ccccc3NC(C)=O)CC[C@H](OC)[C@@]34[C@@H]2C[C@@H]([C@@H]13)[C@@]1(O)C[C@H](OC)[C@H]2C[C@@H]4[C@]1(O)[C@H]2OC [Lappaconitine],12.4 ± 0.3
4,Cn1cc(C2=C(c3cn(C4CCN(Cc5ccccn5)CC4)c4ccccc34)C(=O)NC2=O)c2ccccc21,12.41 ± 0.12
5,COc1ccc(C(CN(C)C)C2(O)CCCCC2)cc1 (stereo not given) [Venlafaxine HCl],12.3 ± 0.27
6,CC(=O)c1c(O)cc(C)oc1=O [Sodium dehydroacetate],12.3 ± 0.038
7,[O-][n+]1ccccc1[S-].[O-][n+]1ccccc1[S-].[Zn+2] [Zinc Pyrithione],15.2 ± 0.23
8,CCN(C)C(=O)Oc1cccc([C@H](C)N(C)C)c1 [Rivastigmine Tartrate],12.38 ± 0.056
9,C[N+](C)(C)CCCCCCCCCC[N+](C)(C)C [Decamethonium Bromide],12.47 ± 0.097
10,C=C(C)[C@H]1Cc2c(ccc3c2O[C@@H]2COc4cc(OC)c(OC)cc4[C@@H]2C3=O)O1 [Rotenone (Barbasco)],12.67 ± 0.1
11,C[C@@H]1[C@H](O)[C@@H](C)/C=C/C=C/CC/C=C/C=C/C=C/C=C/[C@H](O[C@H]2O[C@@H](C)[C@H](O)[C@@H](N)[C@H]2O)C[C@@H]2O[C@](O)(C[C@@H](O)[C@H](O)CC[C@@H](O)C[C@@H](O)C[C@@H](O)CC(=O)O[C@H]1C)C[C@H](O)[C@H]2C(=O)O [Nystatin (Fungicidin)],9.704 ± 0.046
12,CC[C@H]1CN2CC[C@]3(C(=O)Nc4ccccc43)[C@@H]2C[C@@H]1/C(=C\OC)C(=O)OC [Rhynchophylline],12.38 ± 0.1
13,Cc1cc(C(C#N)c2ccc(Cl)cc2)c(Cl)cc1NC(=O)c1cc(I)cc(I)c1O (stereo not given) [Closantel],12.3 ± 0.27
14,O=C(O[C@H]1C[N+]2(CCCOc3ccccc3)CCC1CC2)C(O)(c1cccs1)c1cccs1 [Aclidinium Bromide],12.59 ± 0.061
15,C[CH2][Hg][S]c1ccccc1C(=O)[O-].[Na+] [Thimerosal],12.3 ± 0.52
16,COc1ccc(C=O)cc1 [p-Anisaldehyde],12.3 ± 0.27
17,CN(C)C(=O)Oc1cccc([N+](C)(C)C)c1 [Neostigmine Bromide],11.8 ± 0.15
18,CCN(CC)CCOC(=O)C(O)(c1ccccc1)c1ccccc1 [Benactyzine hydrochloride],12.4 ± 0.051
19,C[C@@H]1CC[C@H]2[C@@H](C)C(=O)O[C@@H]3O[C@@]4(C)CC[C@@H]1[C@]32OO4 [Artemisinin],12.3 ± 0.3
20,C[C@H]1O[C@H](O[C@H]2[C@H](O)[C@@H](O)[C@@H](O)[C@H](O)[C@@H]2O)[C@@H](N)C[C@@H]1NC(=N)C(=O)O [Kasugamycin hydrochloride],12.1 ± 0.21

row,Compound,mean cell size
1,NCCc1c[nH]c2ccc(O)cc12 [Serotonin HCl],12.2 ± 0.41
2,CN1[C@@H]2CC[C@H]1C[C@@H](OC(=O)[C@H](CO)c1ccccc1)C2 [Hyoscyamine],12.27 ± 0.064
3,CC(NC(C)(C)C)C(=O)c1cccc(Cl)c1 (stereo not given) [Amfebutamone (Bupropion) HCl],12.5 ± 0.13
4,COC(=O)C1=CCCN(C)C1 [Arecoline HBr],12.4 ± 0.29
5,CCC1=C[C@H]2CN3CCc4c([nH]c5ccccc45)[C@](C(=O)OC)(C2)[C@H]13 [Catharanthine],12.5 ± 0.19
6,"NCC(O)c1ccc(O)cc1 (racemic) [(+,-)-Octopamine HCl]",12.3 ± 0.14
7,C=C[C@H]1CN2CC[C@H]1C[C@H]2[C@H](O)c1ccnc2ccccc12 [Cinchonidine],12.47 ± 0.048
8,N[C@@H]1C[C@H]1c1ccccc1 [Tranylcypromine (2-PCPA) HCl],12.3 ± 0.32
9,C=CC[C@]1(O)CC[C@H]2[C@@H]3CCC4=CC(=O)CCC4=C3C=C[C@@]21C [Altrenogest],12.58 ± 0.1
10,COc1ccc2c3c([nH]c2c1)C(C)=NCC3 [Harmaline],12.4 ± 0.34
11,CC[C@H]1[C@@H]2C[C@H]3[C@@H]4N(C)c5ccccc5[C@]45C[C@@H]([C@@H]2[C@H]5O)N3[C@@H]1O [Ajmaline],12.1 ± 0.16
12,CCOC(=O)Nc1ccc(NCc2ccc(F)cc2)cc1N [Retigabine 2HCl],12.5 ± 0.25
13,CCN(C)C(=O)Oc1cccc([C@H](C)N(C)C)c1 [Rivastigmine],12.7 ± 0.17
14,Nc1nc(N)nc(NC2CC2)n1 [Cyromazine],12.46 ± 0.1
15,CC(=O)OCC1=C(C(=O)O)N2C(=O)[C@@H](N)[C@H]2SC1 [7-Aminocephalosporanic acid],12.28 ± 0.11
16,CNC1CC(N)C(O)C(OC2OC(CO)C(O)C3OC4(OC(C(N)CO)C(O)C(O)C4O)OC23)C1O (stereo not given) [Hygromycin B],11.8 ± 0.24
17,C[N+]12CCC(CC1)C(OC(=O)C(O)(c1ccccc1)c1ccccc1)C2 (stereo not given) [Clidinium Bromide],12.4 ± 0.13
18,CCCCCCCCCCCCCCCC[n+]1ccccc1 [Cetylpyridinium Chloride],11.2 ± 0.14
19,CC(C)(O)C(Cl)(Cl)Cl [Chlorobutanol],12.5 ± 0.16
20,CN1[C@@H]2C[C@@H](OC(=O)[C@H](CO)c3ccccc3)C[C@H]1[C@@H]1O[C@@H]12 [Scopolamine HBr trihydrate],12.1 ± 0.18
